# High-throughput results from PubChem.
# Only some compounds are listed: those with a hit (about 12% of all), similar ones and a draw of the others.
# G9a inh: G9a (human) methyltransferase inhibition. Q96KQ7. G9a H3K9 monomethylation, AlphaScreen, 2 h. Potency, µM (top dose mostly 102 µM), for the others: top-dose activity, negative = inhibition, usual class: inhibitors. 350,000 compounds, 8.8% hits. AID 504332; note: % is set by controls: 0 for no effect and ±100 for the full control effect; nearly all actives have a fitted effect of over 75% in size
# Target sequence (Q96KQ7 913-1193 limits assumed): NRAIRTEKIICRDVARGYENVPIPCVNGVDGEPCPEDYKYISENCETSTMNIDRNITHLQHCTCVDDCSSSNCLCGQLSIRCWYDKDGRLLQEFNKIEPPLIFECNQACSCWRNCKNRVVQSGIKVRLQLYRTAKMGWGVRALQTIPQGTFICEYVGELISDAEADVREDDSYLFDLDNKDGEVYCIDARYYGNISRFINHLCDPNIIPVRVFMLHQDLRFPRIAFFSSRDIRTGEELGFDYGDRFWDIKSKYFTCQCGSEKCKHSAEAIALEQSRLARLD
#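 Enzyme 20 nM + cpd, 15 min RT; add b-H3K9 pep 500 nM / SAM 20 uM; 2 h RT; anti-H3K9me1 Ab 0.5 ug/mL + SA donor / anti-rabbit acceptor beads 20 ug/mL each, 10 min; AlphaScreen read.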
# BAZ2B block: inhibitors of human BAZ2B bromodomain; AlphaScreen BAZ2B-H3K14Ac peptide displacement; Potency, µM (series often up to 114 µM), without a hit: top-dose activity change, negative = inhibition, actives largely listed as inhibitors; 360,000 compounds, 4.4% hits; AID 504333; note: % is set by controls: 0 for no effect and ±100 for the full control effect; nearly all actives have a fitted effect of over 60% in size
#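 In this displacement format the biotinylated H3(5-23) peptide acetylated at Lys14 serves as ligand at 50 nM, with BAZ2B at 50 nM in PBS pH 7.4 containing 0.01% Tween-20. Donor and acceptor beads are 10 ug/mL final.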
# JMJD2A Tudor inh: blocks the human JMJD2A Tudor domain | 390,000 compounds, 4.4% hits | O75164 | AlphaScreen JMJD2A-Tudor / H3K4me3 peptide binding | AID 504339 | Potency, µM (titrated, usually from 114 µM), for the others: top-dose activity change, negative = inhibition, actives largely listed as inhibitors; note: % is set by controls: 0 for no effect and ±100 for the full control effect; nearly all actives have a fitted effect of over 50% in size
# HP1b binding inh: inhibitors of HP1-beta chromodomain binding to methylated histone tails | AlphaScreen HP1-beta / biotin-H3K9me3 peptide binding | Potency, µM (top dose mostly 114 µM), for the others: at the top dose activity change, negative = inhibition, actives largely listed as inhibitors | 390,000 compounds, 0.56% hits; note: nearly all actives have a fitted effect of over 70% in size
# Target sequence (P83916 whole entry, looked up): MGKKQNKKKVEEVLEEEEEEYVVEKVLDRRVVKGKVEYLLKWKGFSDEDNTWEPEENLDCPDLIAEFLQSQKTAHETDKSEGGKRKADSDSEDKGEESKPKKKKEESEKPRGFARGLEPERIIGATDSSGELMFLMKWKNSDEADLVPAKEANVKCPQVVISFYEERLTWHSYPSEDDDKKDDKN
#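 HP1-beta protein (50 nM final) preincubated 30 min at room temperature with biotinylated H3(1-18)K9me3 peptide (50 nM) in PBS pH 7.4, 0.01% Tween-20, then compound added for 30 min. AlphaScreen streptavidin donor/nickel chelate acceptor beads (10 ug/mL final), 30 min dark, luminescence read.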
# Sfp PPTase inh: inhibitors of Bacillus subtilis Sfp phosphopantetheinyl transferase | Q9F4F7 | Biochemical Sfp PPTase activity, qHTS | Potency, µM, inactives show largest response in the series, negative = inhibition, hits mostly inhibitors | 310,000 compounds, 3.5% hits | AID 1490;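 note: the enzyme is Sfp with the accession as filed and its product quenches rhodamine fluorescence; 0% = enzyme reaction without inhibitor and -100% = no enzyme wells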
#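 After 15 min at room temperature with compound, 15 nM Sfp received 5 uM rhodamine-CoA plus 12.5 uM BHQ-2-ybbR (50 mM Hepes pH 7.6, 10 mM MgCl2). Rate came from the fluorescence difference over 30 min, ex 525/em 598 nm.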
# Numbers without * were called inactive; u = inconclusive; x = not tested or not shown; [ ] = remark or other dose. Calls come from the whole dose curve; as a rule, active = well fitted curve in the direction sought with a large enough effect; inconclusive = small, poorly fitted or top-dose-only effect, or another doubt; inactive = no such curve, though single readings can be large; an effect the other way counts as inactive or inconclusive. Potency is the fitted concentration of half-maximal effect.
SMILES,G9a inh,BAZ2B block,JMJD2A Tudor inh,HP1b binding inh,Sfp PPTase inh
COc1cc(C2Nc3ccccc3C(=O)N2Cc2ccccc2)ccc1OCc1ccccc1 (configuration not stated),x,x,-25%[57.1 µM],1%[57 µM],x
Cc1cccc2cc3cccc(C)c3nc12,15%[0.501 µM],79%,128%,158%,-9%
Cc1ccc(Cn2c(=O)c3cccnc3n(CC(=O)Nc3cc(Cl)ccc3C)c2=O)cc1,7%[59 µM],-1%,3%,33%,x
C=CCNc1nc(C(=O)OCC(=O)Nc2cc(S(C)(=O)=O)ccc2Cl)cs1,45µM*,7%,-2%,32%,x
COc1cn(CC(=O)Nc2cc(C)cc(C)c2)c(CN2CCCCC2)cc1=O,-4%[59 µM],-2%,-14%,-1%,x
O=[N+]([O-])c1ccc(Oc2ccc(F)cc2)c2ccncc12,u,50µM*,u,-34%,-7%
Cc1cc2n(n1)CCCN2C(=O)Nc1ccccc1C(F)(F)F,-2%[59 µM],4%[57.1 µM],8%,39%,x
CCC(=O)N1CCc2cc(S(=O)(=O)NCCC(=O)NCc3ccc(OC)cc3)ccc21,12%[59 µM],x,-19%,13%,x
Cc1ccc(S(=O)(=O)N2CCOCC2)cc1C(=O)OCC(=O)NCCc1ccc(F)cc1,x,x,-11%,21%,x
O=[N+]([O-])c1cccc(-c2nnc3ccc4ccccc4n23)c1,14µM*,u,u,-17%,-18%
CC(=O)C1=C(S(=O)(=O)c2ccc(C)cc2)CS(=O)(=O)C1,1.3µM*,u,22µM*,14µM*,5.6µM*
CCCCOc1ccc(-c2csc(N)n2)cc1[N+](=O)[O-],8.9µM*,u,-19%,-11%,40µM*
COc1ccccc1C(=O)Nc1nc2cc3c(cc2s1)OCO3,36%,-2%,1%[11.4 µM],72%,10%
COc1ccc(C2c3c(oc4ccccc4c3=O)C(=O)N2CCN2CCOCC2)cc1OC (configuration not stated),x,x,2%,14%,x
CC(Sc1nnc(-c2cccnc2)n1N)C(=O)N1CCOCC1 (configuration not stated),-1%,12%,-5%,13%,x
COC(=O)CNC(=O)C(Cc1c[nH]c2ccccc12)NC(=O)Oc1ccccc1 (configuration not stated),x,0.71µM*,2%,14%,5%
CCc1noc(-c2ccc(N3CCCCC3)c([N+](=O)[O-])c2)n1,-48%[59 µM],0%,-10%,42%,x
C[C@@]12C(=O)N(Cc3ccccc3)CC(=O)N1[C@H](/C=C/c1ccccc1)[C@@H]1C(=O)N(c3ccccc3)C(=O)[C@@H]12,20%,1%,1%,38%,8%
Cn1cc(-c2nc3cnc(Oc4ccccc4)nc3n(C3CC3)c2=O)c2ccccc21,4%[0.501 µM],x,x,x,14%
Cc1c(C)c2cccnc2c2ncccc12,x,5.6µM*,10µM*,33%,x
O=C(Cn1nc(-c2ccco2)ccc1=O)Nc1ccc(Cl)c(Cl)c1,u,-19%,-8%,u,56µM*
O=C(O)C(Cc1ccccc1)N1C(=O)/C(=C/c2cccs2)SC1=S (configuration not stated),22µM*,u,u,-9%,-22%
CCNc1ncc2nc(-c3ccc(Cl)cc3)c(=O)n(C)c2n1,-5%[0.501 µM],x,x,x,11%
CCN1CCCC1CNC(=O)c1ccc(Sc2ccccc2Cl)c([N+](=O)[O-])c1 (configuration not stated),9%[59 µM],28µM*,u,-21%,-2%
O=C(COc1ccccc1)NS(=O)(=O)c1ccccc1,3.5µM*,-16%,-6%,31%,20%
SMILES,G9a inh,BAZ2B block,JMJD2A Tudor inh,HP1b binding inh,Sfp PPTase inh
O=C(Nc1c(C(=O)N2CCN(c3ccccc3)CC2)oc2ccccc12)c1ccccc1F,u,-18%,-21%,-15%,x
CCOC(=O)c1c(CN2CCCCC2)oc2ccc(OC)cc12,19%[2.33 µM],-32%,u,23%,-3%
COc1cccc(/C=C/C(=O)OCC(=O)Nc2ccc(S(=O)(=O)N3CCCC3)cc2)c1,-18%[59 µM],-26%,-13%,4%,79µM*
Cc1c(Cl)c([N+](=O)[O-])nn1CC(=O)N1CCN(C23CC4CC(CC(C4)C2)C3)CC1,45µM*,-4%,-21%,-5%,-28%
CCOC(=O)c1ccc(-n2c(CN(CC)CC)nc3ccc([N+](=O)[O-])cc3c2=O)cc1,10µM*,x,u,23%,22µM*
O=C(O)/C=C/C(=O)Nc1ccc(O)cc1,x,-8%,u,u,-23%
O=C(CCCN1CCOCC1)c1ccc2c(c1)OCCO2,12%[59 µM],-2%,-24%,18%,7%
